Screening data: PubChem, several laboratories
Mdm2-MdmX inh: disrupts the human Mdm2-MdmX interaction. 330,000 tested, 3% active. inhibition, % at 8 µM. SaOS-2 split-luciferase Mdm2/MdmX complementation, luminescence. O15151+Q00987;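 active = inhibition of at least 50% at 8 µM in the primary screen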
Bfl-1 A1 inh: inhibitors of the anti-apoptotic protein A1, read as caspase activation | 330,000 tested, 0.066% active | caspase activation, % (test concentration not listed) | MEF A1-2A-BIM cells, Caspase-Glo 3/7 luminescence, 3 h; percent of clofoctol response, vehicle zero | AID 2462;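 active = over half of replicate activation scores above 10%, or exactly half above 10 with the replicate mean above 10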
697 NFkB inh: inhibitors of the PMA/ionomycin-induced NF-kB reporter in 697 B cells; 697 B-cell NF-kB luciferase reporter, 16 h; inhibition, % at 4 µM; 330,000 tested, 0.33% active; AID 435022; in the data active = inhibition above about 35%
Jurkat NFkB inh: lowers PMA/ionomycin-induced NF-kB signal in Jurkat cells; PMA/ionomycin-induced NF-kB luciferase reporter, luminescence; inhibition, % at 4 µM; 330,000 tested, 0.53% active; AID 435003; in the data active = inhibition above about 50%
Beta apoptosis: blocks beta cell apoptosis. INS-1E cytokine-induced death, ATP luminescence, 48 h; percent of positive-control rescue, neutral wells zero. protection from apoptosis, % (no concentration beside the values). 300,000 tested, 0.8% active. AID 435005;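 active = Every replicate reaches about 75%, or at least half do and their mean reaches it too, limit read from the data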;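 note: 0% = cytokine-treated negative control wells and 100% = positive control rescue; higher means more ATP so stronger rescue from cytokine killing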
NTR1 ag: activates human neurotensin receptor 1; 330,000 tested, 0.17% active; activation, % at 20 µM; NTR1-U2OS beta-arrestin-GFP spot imaging, agonist mode; P30989;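 active = activation at or above 40% of the spot to cytoplasm intensity ratio, with at least 20 cells analyzed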;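 note: 0% = DMSO without peptide and 100% = 100 nM NTR1 peptide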
Target sequence (P30989 whole entry, looked up): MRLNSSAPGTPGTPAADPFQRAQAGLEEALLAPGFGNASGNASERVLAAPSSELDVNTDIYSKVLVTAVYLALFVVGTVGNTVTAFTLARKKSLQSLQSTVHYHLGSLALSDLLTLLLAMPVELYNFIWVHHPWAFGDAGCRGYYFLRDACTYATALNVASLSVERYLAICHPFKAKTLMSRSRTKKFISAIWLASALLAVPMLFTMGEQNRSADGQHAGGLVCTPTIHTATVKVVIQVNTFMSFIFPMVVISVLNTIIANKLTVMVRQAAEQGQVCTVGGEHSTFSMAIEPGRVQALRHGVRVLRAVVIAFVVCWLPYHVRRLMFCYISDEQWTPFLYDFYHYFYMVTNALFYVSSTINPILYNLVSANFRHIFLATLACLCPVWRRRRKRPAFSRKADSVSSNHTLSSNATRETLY
Jurkat NFkB conf: inhibitors of the PMA/ionomycin-induced NF-kB reporter in Jurkat cells, retest; shares compounds with Jurkat NFkB inh; 2,700 tested, 27% active; inhibition, % at 4 µM; Jurkat NF-kB luciferase, 16 h; AID 435020;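 active = inhibition reaching about 45% at 4 µM in either replicate, limit read from the data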;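 note: plate controls were PMA/ionomycin stimulated DMSO wells for no effect and unstimulated DMSO wells for full effect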
* hit, by the source's call; . = no result given. Shown are actives, neighbours in structure and some others; about 3.8% of the full set was active somewhere.

SMILES | Mdm2-MdmX inh | Bfl-1 A1 inh | 697 NFkB inh | Jurkat NFkB inh | Beta apoptosis | NTR1 ag | Jurkat NFkB conf
CCOc1ccc(NC(=O)CN(C)C(=O)c2sccc2-c2ccccc2)cc1OCC | -4 | . | -9 | -7 | . | 2 | .
CCCCCC(=O)Nc1ccc(S(=O)(=O)NC2=NCCCCC2)cc1 | 2 | 2 | 7 | -11 | 3 | -1 | .
N#Cc1ccccc1Cn1cc(/C=N/Nc2ccc([N+](=O)[O-])cn2)c2ccccc21 | 28 | 0 | -15 | 67* | 10 | 2 | -6
O=C(CCc1nnc(Cc2cccc(C(F)(F)F)c2)o1)NCCc1ccccc1F | -18 | 1 | -34 | -38 | . | 1 | .
COc1ccc(C(=O)CC(=O)C(=O)Nc2ccc(C)c(Cl)c2)cc1 | . | -1 | . | . | 0 | . | .
COc1ccc(OCc2cc(/C=N\NC(=O)c3ccccc3)ccc2OC)cc1 | 50 | 1 | -25 | 54* | 15 | 1 | 18
COc1ccc(N2CCN(CCC(=O)c3ccc4ccccc4c3)CC2)cc1 | 5 | -1 | 7 | -10 | -3 | 1 | .
C/C(=N\OCc1cccc(C(=O)O)c1)c1ccc(Cl)cc1 | 17 | -8 | 13 | 62* | 3 | 2 | 38
O=C(NCCCn1ccnc1)C(=O)NCc1ccc(Cl)cc1 | -6 | 0 | 30 | -11 | 14 | -1 | .
COc1ccc(CC2CC(=O)N(c3ccc(C)cc3)C2=O)cc1 (stereo not given) | -17 | 0 | 8 | -6 | . | 0 | .
COc1ccc2nc(SCC(=O)NC3CCCC3)c(C)cc2c1 | 47 | 1 | -26 | 50* | 3 | 1 | 31
O=S(=O)(c1ccc2nc(N3CCN(c4ccccc4)CC3)ccc2c1)N1CCCCC1 | 42 | 0 | 1 | 5 | -7 | 6 | .
Cc1ccc(-n2nc3c(=O)n(CCCC(=O)NC4CCC(C)CC4)nc(C)c3c2C)cc1 (stereo not given) | 19 | 0 | -6 | -11 | 0 | 0 | .
O=C(NC1CCN(Cc2ccccc2)CC1)C1CCN(S(=O)(=O)c2cccc([N+](=O)[O-])c2)CC1 | 10 | 0 | -7 | 12 | -1 | 0 | .
COc1ccc(NC(=O)c2cccc(Oc3ccc([N+](=O)[O-])cc3Cl)c2)cc1 | -5 | 0 | -17 | 5 | -1 | -2 | .
CCOC(=O)N1CCN(C(=O)C2CCCN(Cc3nc(-c4ccc(Cl)cc4)oc3C)C2)CC1 (stereo not given) | 23 | -1 | -12 | 59* | 16 | 0 | 55*
CCn1c(=O)n(CC(=O)N2CCN(c3ccccc3F)CC2)c(=O)c2ccccc21 | -14 | 1 | -25 | -14 | . | 2 | .
O=C(CN1C(=O)S/C(=C\c2ccccn2)C1=O)Nc1ccccc1 | 16 | 0 | 14 | 3 | 0 | 0 | .
Cc1ccc(O)c(-c2cc(-c3ccccc3C)[nH]n2)c1 | 29 | . | -6 | 14 | . | 17 | .
CCN(CC(=O)Nc1ccc(NC(C)=O)cc1)C(=O)CSc1ncnc2sc(C)c(C)c12 | 16 | 0 | 4 | -6 | 1 | 0 | .
O=C(O)c1ccc(/C=N\Nc2ccc(S(=O)(=O)N3CCOCC3)cc2[N+](=O)[O-])cc1 | 2 | 0 | -2 | -2 | -3 | 0 | .
Cc1oc(-c2ccc(Cl)cc2)nc1CN1CCC(C(=O)NCc2cccnc2)CC1 | 11 | 0 | -3 | 2 | -1 | 0 | .
Cc1ccc(-n2c(C(C)C)nc3oc4ccccc4c(=O)c3c2=O)cc1 | -235 | 0 | -138 | -198 | 3 | 4 | -72
CCCN1CCC(=NNc2ccc(S(N)(=O)=O)cc2[N+](=O)[O-])CC1 | 4 | 0 | 10 | 1 | -5 | 1 | .
CCOc1ccc(S(=O)(=O)c2cn(C)c3cc(OC)c(OC)cc3c2=O)cc1 | -14 | -1 | -10 | -16 | -1 | -1 | .
SMILES | Mdm2-MdmX inh | Bfl-1 A1 inh | 697 NFkB inh | Jurkat NFkB inh | Beta apoptosis | NTR1 ag | Jurkat NFkB conf
O=C(Nc1ccccc1C(F)(F)F)c1ccc2nccnc2c1 | 10 | 0 | 0 | 1 | -5 | -1 | .
CCC(CC)c1nnc(NC(=O)CSCC(=O)Nc2cc(C)on2)s1 | 13 | 0 | 9 | -18 | -2 | 2 | .
COc1ccc(NC(=O)COc2ccc(/C=N/NC(=O)c3cccnc3)cc2OC)cc1 | 10 | 0 | 13 | -14 | 0 | 0 | .
CC(C)c1onc(C(=O)N2CCN(c3ccccc3)CC2)c1[N+](=O)[O-] | 21 | 2 | 17 | 6 | -10 | -1 | .
Nc1nnc(SCC(=O)NNC(=O)c2ccccc2F)s1 | -14 | . | 5 | 7 | . | -1 | .
Cc1cc(C)c(S(=O)(=O)c2ccc(F)cc2C)c(Cl)n1 | -3 | 1 | -11 | -1 | -4 | -1 | .
CCn1c(O)c(/C=C2\C=Nc3ccccc32)sc1=Nc1ccc(C)cc1 | 12 | 0 | -1 | 62* | -12 | 2 | 2
C=CCC[C@@H](Cc1ccc(F)cc1)C(=O)OC[C@H](Cc1c[nH]c2ccccc12)NC(=O)[C@@H](CC=C)CC(=O)NCCO | 32 | 1 | 18 | -12 | -1 | 8 | .
CN(C)CCCNc1cc(O)c2ncccc2c1 | 20 | 0 | 17 | 56* | 2 | 3 | 25
COc1ccccc1NC(=O)CSc1nnc(-c2ccc(C)cc2)o1 | -190 | -1 | -141 | -162 | 8 | -3 | -91
Cc1noc(C)c1COc1cccc(C(=O)Nc2ccc(Br)cc2F)c1 | 41 | 0 | -48 | 61* | 6 | 1 | 35
N#C/C(C(=O)NCCc1ccccc1)=C1/N=C(NC(=O)c2cccs2)c2ccccc21 | 39 | 1 | 4 | 8 | 6 | 5 | .
Cc1nc(-c2ccc(Cl)cc2)sc1C1(C)CC(c2ccc(F)cc2)=NO1 (stereo not given) | 1 | -1 | 8 | -3 | -19 | 7 | .
O=C(Cc1ccccc1)Nc1ccc(C(=O)NCC2COc3ccccc3O2)cc1 (stereo not given) | -14 | 0 | 13 | 4 | 17 | 0 | .
COc1cccc(C(=O)NN2CCOCC2)c1 | 6 | 1 | 12 | -11 | 0 | 1 | .
Cc1ccc(NS(=O)(=O)c2ccc(C(=O)NC3CCN(Cc4ccccc4)CC3)cc2)cc1 | 35 | 1 | 15 | 57* | 37 | 12 | 59*
COc1cc(OC)c2c(-c3ccccc3)cc(=O)oc2c1C(CC(=O)N1CCCC1)c1ccc2c(c1)OCO2 (stereo not given) | -3 | 1 | 10 | 7 | 2 | 0 | .
COc1ccc(NC(=O)CN2C(=O)COc3ccccc32)cc1OC | 17 | 1 | 14 | 10 | 2 | 0 | .
O=[N+]([O-])c1ccc(N2CCN(Cc3ccc(Br)o3)CC2)cc1 | 12 | 1 | 15 | 52* | -4 | 1 | 6
O=C(CSc1nccn1Cc1ccco1)Nc1ccccc1 | -9 | 0 | -21 | -14 | 2 | 1 | .
Oc1ccccc1-c1cc(-c2ccccc2)no1 | -193 | -13 | -109 | -165 | 0 | -2 | -150
COc1cc(C#Cc2c(-c3cncn3C)n(C)c3ccc(-c4ccc5[nH]ccc5c4)cc23)cc(OC)c1 | 26 | -1 | -4 | -21 | 19 | 1 | .
